Hits are enriched below; roughly 3% of the tested compounds scored in any of these assays.
S16 F2sN tox: toxic to S16 Pmp22-F2sN Schwann cells; S16 Pmp22-F2sN Schwann cells viability, CellTiter-Glo, 24 h; Potency, µM (series often up to 57.5 µM), inactives show at the top dose activity change, negative = cytotoxicity, actives largely listed as cytotoxic; 43,000 tested, 0.48% active; AID 1508642; also: potency is read from the fitted curve at half-maximal effect; % is scaled to controls: 0 for no effect and ±100 for the full control effect; nearly all actives have a fitted effect of over 65% in size
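Viability was measured by CellTiter-Glo luminescence (15 min, room temperature). This followed 24 h at 37 °C of compound exposure (23 nL pin transfer) in S16 Pmp22-F2sN Schwann cells, 500-1,000 per well.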
p53null 39C kill: selectivity test: cytotoxicity in p53 null cells, nonpermissive temperature | 55,000 tested, 0.97% active | AID 904 | Potency, µM (highest dose often 46.1 µM), inactives show top-dose activity, negative = cell killing, actives largely listed as cytotoxic | H1299 p53-null (neo) cells, 39C, ATPlite viability, 24 h;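 also: potency is read from the fitted curve at half-maximal effect; 0% = DMSO only and -100% = full killing by 100 µM tamoxifen; nearly all actives have a fitted effect of over 50% in size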
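Following overnight plating at 37C (600 cells/well), H1299-neo or H1299-p53A138V cells are dosed up to 46 uM. Incubation lasts 24 hr at 39C before ATP detection.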
PMP22 txn: modulates PMP22 transcription in S16 Schwann cells. S16 Pmp22-F2sN Schwann cells (luciferase reporters placed in the Pmp22 gene), FLuc/NLuc coincidence luminescence, 24 h. Potency, µM (top dose mostly 57.5 µM), for inactives: at the highest dose activity change, negative = inhibition, most hits filed as inhibitors. 43,000 tested, 2% active; active = clear falling dose curves in both reporters; inconclusive = both reporters move, but less clearly or upward; inactive = either reporter flat; the % is the NLuc reporter signal; also: potency is read from the fitted curve at half-maximal effect; % is scaled to controls: 0 for no effect and ±100 for the full control effect
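qHTS, 1536-well. Cells seeded, compounds added by pin tool, 24 h 37C. Nano-Glo reagent 1 (lysis/FLuc), 10 min RT, read; Stop&Glo, 10 min RT, read NLuc.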
p53null 32C kill: kills p53 null cells at the permissive temperature | H1299-neo p53 null cells, ATP luminescence, 24 h, 32C | Potency, µM (series often up to 46.1 µM), inactives show at the highest dose activity change, negative = cytotoxicity, usual class: cytotoxic | 55,000 tested, 0.62% active | AID 903;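 also: potency is read from the fitted curve at half-maximal effect; 0% = DMSO only and -100% = full killing by 100 µM tamoxifen; nearly all actives have a fitted effect of over 55% in size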
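ATP-content luminescence in p53-null H1299-neo cells after 24 h compound exposure (up to 46 uM) at 32C permissive temperature; 0% and 100% killing set by DMSO and 100 uM tamoxifen; Hill-equation AC50.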
pS6 MEF inh: mTORC1 pathway inhibition measured by phospho-rpS6; Tsc2-/- p53-/- MEF, phospho-rpS6 immunofluorescence/PI, 24 h; Potency, µM (series often up to 38.3 µM), without a hit: at the top dose activity change, negative = inhibition, usual class: inhibitors; 44,000 tested, 0.78% active; AID 493208;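 also: potency is read from the fitted curve at half-maximal effect; plate controls were DMSO for no effect and rapamycin for full effect; nearly all actives have a fitted effect of over 50% in size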
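Compounds act on Tsc2-/-, p53-/- fibroblasts carrying an empty vector for 24 h before fixation and dual staining for phospho-S6 and DNA (propidium iodide). Values are percentages of cells above a rapamycin-defined pS6/PI threshold.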
SKOV3 invasion: blocks SKOV3ip1 adhesion and invasion in omental model; Potency, µM (series often up to 45.8 µM), inactives show at the highest dose activity change, negative = inhibition, usual class: inhibitors; AID 1963576; SKOV3ip1-GFP adhesion/invasion on 3D omental model, fluorescence; 46,000 tested, 0.1% active;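 also: potency is read from the fitted curve at half-maximal effect; plate controls were DMSO wells for no effect and tomatine positive control wells for full effect; nearly all actives have a fitted effect of over 65% in size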
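A 3D layer of primary human omental fibroblasts, mesothelial cells, fibronectin and collagen I, grown 48 hr, received SKOV3ip1-GFP cells in serum-free medium plus compounds at 0.36-46 umol/L. After 2 hr RT and 16 hr 37 C, fixed adherent GFP cells were counted; normalized to DMSO and tomatine.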
NLuc saturating: inhibits NanoLuc at saturating substrate, PMP22 counter-screen. Potency, µM (titrated, usually from 57.5 µM), inactives show at the top dose activity change, negative = inhibition, actives largely listed as inhibitors. shares compounds with PMP22 txn. Secreted NLuc enzyme (filtered S16 cell medium), Nano-Glo luminescence. 690 tested, 4% active; also: potency is read from the fitted curve at half-maximal effect; % is scaled to controls: 0 for no effect and ±100 for the full control effect
NLuc Km counter: counter-screen for PMP22 expression modulators: NanoLuc inhibition at Km. shares compounds with PMP22 txn. secreted NLuc enzyme, coelenterazine luminescence, Km conditions. Potency, µM (top dose mostly 57.5 µM), inactives show top-dose activity change, negative = inhibition, usual class: inhibitors. 690 tested, 5% active; also: potency is read from the fitted curve at half-maximal effect; % is scaled to controls: 0 for no effect and ±100 for the full control effect
FLuc ctr PMP22: firefly luciferase enzyme inhibition artifact for PMP22 screen. shares compounds with PMP22 txn. purified P. pyralis FLuc, luminescence, 10 min. Potency, µM (top dose mostly 57.5 µM), for inactives: at the top dose activity, negative = inhibition, hits mostly inhibitors. 690 tested, under 10 active; also: % of control where 0% means no effect
Target sequence (P08659 whole entry, looked up): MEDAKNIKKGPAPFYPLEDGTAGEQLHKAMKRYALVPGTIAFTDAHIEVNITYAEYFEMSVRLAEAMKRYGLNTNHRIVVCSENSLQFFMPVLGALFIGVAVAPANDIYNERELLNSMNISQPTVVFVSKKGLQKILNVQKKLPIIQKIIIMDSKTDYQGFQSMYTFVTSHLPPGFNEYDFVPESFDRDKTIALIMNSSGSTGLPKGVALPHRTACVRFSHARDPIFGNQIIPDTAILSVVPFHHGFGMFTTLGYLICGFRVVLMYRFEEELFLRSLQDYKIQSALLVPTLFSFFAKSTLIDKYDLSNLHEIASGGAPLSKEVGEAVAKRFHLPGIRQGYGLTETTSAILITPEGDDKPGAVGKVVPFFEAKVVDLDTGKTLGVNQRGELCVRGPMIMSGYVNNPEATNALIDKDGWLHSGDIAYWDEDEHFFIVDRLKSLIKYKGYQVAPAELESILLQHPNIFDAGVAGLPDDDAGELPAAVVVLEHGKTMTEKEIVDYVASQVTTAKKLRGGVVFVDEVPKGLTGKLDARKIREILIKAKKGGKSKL
S16 viab conf: S16 Schwann cell cytotoxicity, confirmatory; 690 tested, 7% active; Potency, µM (titrated, usually from 57.5 µM), inactives show at the highest dose activity change, negative = viability loss, actives largely listed as cytotoxic; AID 1508641; shares compounds with PMP22 txn; S16 Schwann cells viability, CellTiter-Glo ATP luminescence, 24 h; also: potency is read from the fitted curve at half-maximal effect; % is scaled to controls: 0 for no effect and ±100 for the full control effect
PMP22 txn cnf: confirmation of modulators of PMP22 gene transcription in S16 cells; shares compounds with PMP22 txn; S16 Schwann cells Pmp22-F2sN, dual luciferase, 24 h; Potency, µM (top dose mostly 57.5 µM), for inactives: top-dose activity change, negative = inhibition, hits mostly inhibitors; 690 tested, 22% active; AID 1508646; active = clear falling dose curves in both reporters; inconclusive = both reporters move, but less clearly or upward; inactive = either reporter flat; the % is the FLuc reporter signal; also: potency is read from the fitted curve at half-maximal effect
PMP22 HiBiT cnf: confirmation of modulators of rat PMP22 protein expression; shares compounds with PMP22 txn; S16 Schwann cells Pmp22-HiBiT, luminescence, 48 h; Potency, µM (series often up to 27.9 µM), for inactives: at the highest dose activity change, negative = inhibition, most hits filed as inhibitors; 95 tested, under 10 active; AID 1508647
Numbers without * were called inactive; i = inactive; u = inconclusive; x = no result shown. Unless noted, calls follow the shape of the dose curve; as a rule, active = well fitted curve in the direction sought with a large enough effect; inconclusive = small, poorly fitted or top-dose-only effect, or another doubt; inactive = no such curve, though single readings can be large; an effect the other way counts as inactive or inconclusive.

SMILES | S16 F2sN tox | p53null 39C kill | PMP22 txn | p53null 32C kill | pS6 MEF inh | SKOV3 invasion | NLuc saturating | NLuc Km counter | FLuc ctr PMP22 | S16 viab conf | PMP22 txn cnf | PMP22 HiBiT cnf
CCc1ccc(-n2c(SCc3cccc(F)c3)nc3[nH]ncc3c2=O)cc1 | u | 16% | 16µM* | 37% | -6% | 7% | -18% | u | -3% | u | u | x
COc1ccc(-n2c(SCc3nc(-c4ccc(C)cc4)no3)nnc2-c2ccncc2)cc1 | -10% | 4% | u | -1% | -2% | i | x | x | x | x | x | x
Fc1ccc(F)c(Nc2c3c(nc4ccc(Cl)cc24)CCC3)c1 | -10% | 17% | 19µM* | 18% | 2% | i | u | u | 3% | -2% | -31% | x
COc1ccc(C(=O)Nc2ccc3nc(N4CCC(C)CC4)cc(C)c3c2)cc1 | 14% | u | -7% | u | -8% | 0% | x | x | x | x | x | x
Cc1ccc(Nc2cc(C(=O)NC3CCCC3)c3ccccc3n2)cc1C | -8% | -15% | 2.8µM* | -2% | -13% | -11% | 2% | 1% | u | 9% | -11% | x
CCOc1ccc(Nc2nc(-c3c(C)nc4ccccn34)cs2)cc1 | x | x | x | x | x | 12% | x | x | x | x | x | x
COc1ccc(Nc2nc3c(S(=O)(=O)c4ccccc4)nnn3c3ccc(Cl)cc23)cc1 | u | -25% | 8.9µM* | u | -9% | 1% | 0% | 5% | 1% | u | 14µM* | u
O=C(Nc1cccc(-c2nc3ccccc3o2)c1)C(F)(F)F | u | -23% | 8µM* | u | -1% | u | u | u | u | 21% | u | x
C[C@H](CCC(=O)O)[C@H]1CC[C@H]2[C@H]3[C@@H](CC[C@]12C)[C@@]1(C)CC[C@@H](O)C[C@H]1C[C@@H]3O | x | x | x | x | x | 1% | x | x | x | x | x | x
COCCCNC(=O)c1c(C)nn(-c2ccc(F)cc2)c1-n1cccc1 | -5% | -14% | 4% | 6% | -5% | -10% | x | x | x | x | x | x
CCC(=O)N1CCc2cc(S(=O)(=O)CCC(=O)N3CCN(c4ccc(Cl)cc4)CC3)ccc21 | -1% | -3% | 17µM* | 17% | -2% | 2% | u | -4% | -3% | 12% | u | x

Source: PubChem (National Center for Advancing Translational Sciences (NCATS))
